Data on 8 molecules can be found in PubChem BioAssay (NCI).

Test systems include NCI-H23 lung; NCI-H322M lung; HOP-62 NSCLC; NCI-H460 lung; HOP-92 NSCLC; NCI-H522 lung; A549/ATCC NSCLC; 786-0 renal; COLO 205 colon; DU-145 prostate; K-562 leukemia; MALME-3M melanoma; MDA-MB-231 breast; SF-268 CNS; SF-295 CNS; SF-539 CNS; M14 melanoma; RXF 393 renal; UACC-257 melanoma.
What all share (test): NCI-60 one-dose screen, 48 h (100 = growth as untreated, 0 = no growth, -100 = all killed)
Conditions in all cases: 10 µM unless noted

SMILES strings stand for the structures. Compounds without any hit were thinned out: in the full panel of roughly 83,000, 20% have a hit.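 Each cell line was grown in a 96-well plate and treated with one concentration of compound for 48 hours. Values below 10 were considered active.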 Values without a mark were called inactive. Active and inactive are the calls of the source.

As for `CSc1nc2ncnc(SC)c2[nH]1`, the growth in the test on NCI-H23 lung was 96.1%; in the test on NCI-H322M lung, 101%; in the test with HOP-62 NSCLC it was 77.8%; with NCI-H460 lung it was 109%; in the test on HOP-92 NSCLC it was 98.7%; in the test with NCI-H522 lung, 76%. Moreover, the growth with A549/ATCC NSCLC was 62.3%; in the test with 786-0 renal it was 98.9%; in the test on COLO 205 colon, 103%; in the test with DU-145 prostate, 110%; in the test with K-562 leukemia, 100%; with MALME-3M melanoma it was 110%. Also, the growth with MDA-MB-231 breast was 107%; in the test with SF-268 CNS, 102%; in the test with SF-295 CNS it was 102%; in the test with SF-539 CNS, 103%; with M14 melanoma, 97.9%.
With `NC1(C(=O)N[C@@H](CCO)c2ccc(Cl)cc2)CCN(c2ncnc3[nH]ccc23)CC1`, the growth was 53% in the test on NCI-H23 lung; 55% in the test on NCI-H322M lung; 33.9% with HOP-62 NSCLC; 24.6% in the test with NCI-H460 lung; -13.2% (active) in the test on HOP-92 NSCLC; 44.2% in the test on NCI-H522 lung. Moreover, the growth in the test on A549/ATCC NSCLC is 56.6%; with 786-0 renal, 1.31% (active); with COLO 205 colon, 32.1%; in the test on DU-145 prostate, 57.2%; in the test on K-562 leukemia, 76.9%; in the test with MALME-3M melanoma, 9.74% (active). For the same molecule, the growth in the test with MDA-MB-231 breast is 73.5%; in the test with RXF 393 renal it was -42.3% (active); with SF-268 CNS, 60.9%; in the test with SF-295 CNS it was -3.48% (active); in the test with SF-539 CNS, -54.4% (active); in the test with UACC-257 melanoma, 31.7%. In addition, the growth in the test with M14 melanoma is 46.3%.
Turning to `COC(=O)Nc1nc2ccc(C(=O)c3ccc(N(C)C4COC4)cc3)cc2[nH]1`, the growth in the test on NCI-H23 lung was 30.5%; in the test on NCI-H322M lung it was 48.3%; in the test with HOP-62 NSCLC, 10.2%; in the test with NCI-H460 lung, 3.28% (active); in the test with HOP-92 NSCLC, 46.8%; with NCI-H522 lung, -31.5% (active). Besides, the growth in the test on A549/ATCC NSCLC is 14.9%; with 786-0 renal it was 27.8%; with COLO 205 colon, -38.8% (active); in the test on DU-145 prostate, 12.7%; in the test with K-562 leukemia it was 7.83% (active); in the test with MALME-3M melanoma, 53.8%. Moreover, the growth is 37.8% in the test on MDA-MB-231 breast; 22.1% with RXF 393 renal; 41.5% with SF-268 CNS; 13.3% in the test with SF-295 CNS; -7% (active) in the test with SF-539 CNS; 44.4% with UACC-257 melanoma. Besides, the growth with M14 melanoma is 3.69% (active).
As for `COc1cc(CCc2cc(NC(=O)c3ccc(N4C[C@@H](C)N[C@@H](C)C4)cc3)n[nH]2)cc(OC)c1`, the growth in the test on NCI-H23 lung was 40.1%; in the test with NCI-H322M lung, 22.7%; in the test with HOP-62 NSCLC, 38.1%; with NCI-H460 lung, 24.6%; in the test on HOP-92 NSCLC it was 54.4%; in the test on NCI-H522 lung, 40.4%. Further, the growth in the test with A549/ATCC NSCLC was 37.4%; in the test on 786-0 renal it was 38.6%; in the test on COLO 205 colon, 9.19% (active); in the test with DU-145 prostate, 37.7%; in the test on K-562 leukemia, 8.61% (active); with MALME-3M melanoma, 26.6%. Further, the growth in the test on MDA-MB-231 breast was 44.2%; with RXF 393 renal, -10.1% (active); with SF-268 CNS, 39.4%; with SF-295 CNS, 62.4%; in the test on SF-539 CNS it was 16.9%; in the test with UACC-257 melanoma, 3.28% (active). The growth in the test with M14 melanoma was 18%.
Turning to `CN1CC[C@@H](c2c(O)cc(O)c3c(=O)cc(-c4ccccc4Cl)oc23)[C@@H]1CO`, the growth was -26.5% (active) in the test on NCI-H23 lung; -1.67% (active) with NCI-H322M lung; -21.2% (active) with HOP-62 NSCLC; 4.14% (active) in the test with NCI-H460 lung; -2.24% (active) with HOP-92 NSCLC; -13.8% (active) in the test with NCI-H522 lung. For the same molecule, the growth in the test with A549/ATCC NSCLC was 4.56% (active); in the test on 786-0 renal, 4.31% (active); in the test with COLO 205 colon it was -64.5% (active); with DU-145 prostate, 10.7%; in the test with K-562 leukemia, 4.81% (active); in the test on MALME-3M melanoma, -46.8% (active). Also, the growth was 6.99% (active) in the test with MDA-MB-231 breast; -62.8% (active) with RXF 393 renal; 3.32% (active) with SF-268 CNS; 3.04% (active) in the test on SF-295 CNS; -33.3% (active) in the test with SF-539 CNS; -25.8% (active) with UACC-257 melanoma. Also, in the test on M14 melanoma, the growth is -35.4% (active).
As for `COc1ccc(C2CC(=O)c3c(O)c(OC)c(OC)c(OC)c3O2)cc1O` (stereo not drawn), the growth in the test with NCI-H23 lung was 33.8%; with NCI-H322M lung it was 44.3%; in the test with HOP-62 NSCLC, 61.9%; in the test with NCI-H460 lung, 3.01% (active); with HOP-92 NSCLC it was 79.5%; in the test with NCI-H522 lung, 13.1%. Further, the growth with A549/ATCC NSCLC is 28.7%; in the test on 786-0 renal it was 49%; in the test on COLO 205 colon, 67.3%; with DU-145 prostate, 18.2%; in the test with K-562 leukemia it was 11.6%; in the test on MALME-3M melanoma it was 57.5%. Also, the growth is 17.1% in the test with MDA-MB-231 breast; 44.6% in the test with SF-268 CNS; 6.54% (active) in the test on SF-295 CNS; -13% (active) with SF-539 CNS; 7.68% (active) with M14 melanoma.
Consider `N#CC[C@H](C1CCCC1)n1cc(-c2ncnc3[nH]ccc23)cn1`, for which the growth with NCI-H23 lung is 71.5%; in the test with NCI-H322M lung it was 76.2%; in the test on HOP-62 NSCLC, 45.1%; in the test on NCI-H460 lung it was 54.7%; with HOP-92 NSCLC, 41.5%; with NCI-H522 lung it was 37.9%. Moreover, the growth was 43.8% in the test with A549/ATCC NSCLC; 54.7% with 786-0 renal; 37% in the test with COLO 205 colon; 62.8% in the test with DU-145 prostate; 70.4% in the test on K-562 leukemia; 97% in the test on MALME-3M melanoma. Besides, the growth is 60.4% in the test with MDA-MB-231 breast; 15.9% in the test with RXF 393 renal; 59.8% in the test with SF-268 CNS; 76.6% in the test on SF-295 CNS; 67.4% with SF-539 CNS; 78.9% in the test with UACC-257 melanoma. Moreover, the growth in the test on M14 melanoma is 77.9%.
For the molecule `C[C@@H](Oc1cc(-c2cnn(C3CCNCC3)c2)cnc1N)c1c(Cl)ccc(F)c1Cl`, the growth was -10.4% (active) in the test on NCI-H23 lung; 15.2% with NCI-H322M lung; -34.8% (active) in the test with HOP-62 NSCLC; -64.4% (active) with NCI-H460 lung; -51.9% (active) in the test with HOP-92 NSCLC; -74.8% (active) with NCI-H522 lung. Moreover, the growth with A549/ATCC NSCLC is -40.9% (active); with 786-0 renal it was -74.7% (active); in the test with COLO 205 colon it was -78.5% (active); in the test with DU-145 prostate it was -0.0589% (active); in the test with K-562 leukemia, -38.7% (active); in the test on MALME-3M melanoma, -88.2% (active). In addition, the growth was -58.6% (active) in the test with MDA-MB-231 breast; -87.3% (active) in the test with RXF 393 renal; 1.66% (active) in the test with SF-268 CNS; -72.1% (active) in the test on SF-295 CNS; -95.5% (active) with SF-539 CNS; -83.3% (active) with UACC-257 melanoma. For the same molecule, the growth in the test on M14 melanoma is -77.2% (active).
